Measured values: PubChem BioAssay
Calls of active or inactive are those of the source.

Legend:
[1] = tested on: Plasmodium falciparum Sir2 (PF13_0152, Sir2A); assay: Plasmodium falciparum Sir2A binding compounds – biochemical, small-molecule microarray, 635 nm fluorescence, primary screen (AID 1098); details: fluorescence 635 nm, higher = more signal;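 also: score merges spot fluorescence intensity with its signal-to-noise ratio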
[2] = probe aDKK1 binding to arrayed compounds – biochemical, biotinylated probe, 635/667 nm fluorescence, primary screen (AID 1099); details: small-molecule microarray, higher = more signal;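 also: score merges 667nm spot fluorescence with signal to noise across triplicate slides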
[3] = probe aCHRDL2 binding to arrayed compounds – biochemical, biotinylated probe, 635/667 nm fluorescence, primary screen (AID 1100); details: small-molecule microarray, higher = more signal
[4] = change in splice reporter luminescence, either direction, cell-based, HEK293, spliceosome inhibition project, primary screen (AID 1101); details: HEK293 splicing luciferase reporter, 24 h, higher = more signal, called active from +8 up or from −8 down;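 also: HEK293 cells carrying a splicing-competent luciferase reporter gene; test concentration not given here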
[5] = target: Fibroblast growth factor 10 (Homo sapiens) (UniProt O15520); assay: compounds binding fibroblast growth factor 10 – biochemical, small-molecule microarray, 635 nm fluorescence, primary screen (AID 1102); details: FGF10 binding, fluorescence 635 nm, higher = more signal
Fibroblast growth factor 10 (Homo sapiens), sequence (O15520 whole entry, looked up): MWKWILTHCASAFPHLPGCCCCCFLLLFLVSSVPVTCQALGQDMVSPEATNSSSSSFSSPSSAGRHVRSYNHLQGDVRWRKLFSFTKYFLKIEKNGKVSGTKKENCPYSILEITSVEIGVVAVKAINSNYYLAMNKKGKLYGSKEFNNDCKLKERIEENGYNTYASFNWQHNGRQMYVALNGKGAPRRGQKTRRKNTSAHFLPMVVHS

[6] = tested on: glycogen synthase kinase-3 (GSK3A per assay name; protocol says GSK3B); assay: compounds binding glycogen synthase kinase-3 – biochemical, small-molecule microarray, 635 nm fluorescence, GSK3A, primary screen (AID 1103); details: fluorescence 635 nm, higher = more signal; also: the record names both GSK3A and GSK3B
[7] = target: Epidermal growth factor receptor (Homo sapiens) (UniProt P00533); assay: compounds binding epidermal growth factor receptor – biochemical, small-molecule microarray, 635 nm fluorescence, primary screen (AID 1104); details: EGFR binding, higher = more signal;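 also: score merges 667 nm emission intensity with spot signal to noise over triplicate slides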
Epidermal growth factor receptor (Homo sapiens), sequence (P00533 whole entry, looked up): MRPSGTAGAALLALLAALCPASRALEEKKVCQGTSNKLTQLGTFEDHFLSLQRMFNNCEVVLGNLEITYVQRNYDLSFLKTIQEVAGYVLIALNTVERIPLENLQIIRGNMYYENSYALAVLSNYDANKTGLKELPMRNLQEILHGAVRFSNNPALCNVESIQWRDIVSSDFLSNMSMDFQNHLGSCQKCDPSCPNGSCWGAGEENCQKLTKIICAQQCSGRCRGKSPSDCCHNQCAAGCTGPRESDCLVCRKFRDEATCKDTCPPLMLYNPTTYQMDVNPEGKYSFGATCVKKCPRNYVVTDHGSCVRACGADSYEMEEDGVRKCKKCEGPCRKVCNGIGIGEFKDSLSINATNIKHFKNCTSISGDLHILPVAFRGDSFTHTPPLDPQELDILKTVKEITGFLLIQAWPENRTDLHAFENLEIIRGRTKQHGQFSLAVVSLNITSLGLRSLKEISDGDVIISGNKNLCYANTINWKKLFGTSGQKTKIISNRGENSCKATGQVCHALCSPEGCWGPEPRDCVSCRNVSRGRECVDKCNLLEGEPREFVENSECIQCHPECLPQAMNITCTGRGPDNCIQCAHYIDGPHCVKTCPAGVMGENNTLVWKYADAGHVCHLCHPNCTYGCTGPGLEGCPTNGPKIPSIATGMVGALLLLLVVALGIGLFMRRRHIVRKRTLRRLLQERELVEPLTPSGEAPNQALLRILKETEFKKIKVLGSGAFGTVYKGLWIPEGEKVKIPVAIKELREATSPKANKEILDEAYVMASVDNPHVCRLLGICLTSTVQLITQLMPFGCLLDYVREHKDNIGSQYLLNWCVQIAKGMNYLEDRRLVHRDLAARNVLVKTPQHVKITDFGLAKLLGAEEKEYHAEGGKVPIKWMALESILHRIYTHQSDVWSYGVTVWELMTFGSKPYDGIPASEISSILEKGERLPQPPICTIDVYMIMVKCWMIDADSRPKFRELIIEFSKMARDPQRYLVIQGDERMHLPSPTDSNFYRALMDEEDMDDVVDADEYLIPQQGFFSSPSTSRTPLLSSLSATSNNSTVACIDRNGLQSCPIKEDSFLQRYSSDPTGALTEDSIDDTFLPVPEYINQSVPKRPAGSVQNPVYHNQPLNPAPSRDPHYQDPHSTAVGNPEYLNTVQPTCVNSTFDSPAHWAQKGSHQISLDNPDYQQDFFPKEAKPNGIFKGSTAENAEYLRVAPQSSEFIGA

[8] = target: Follistatin-related protein 3 (Homo sapiens) (UniProt O95633); assay: compounds binding follistatin-related protein 3 – biochemical, small-molecule microarray, 635 nm fluorescence, primary screen (AID 1105); details: FSTL3 binding, higher = more signal;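 also: score merges emission near 667 nm and signal to noise per printed spot across three slides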
Follistatin-related protein 3 (Homo sapiens), sequence (O95633 whole entry, looked up): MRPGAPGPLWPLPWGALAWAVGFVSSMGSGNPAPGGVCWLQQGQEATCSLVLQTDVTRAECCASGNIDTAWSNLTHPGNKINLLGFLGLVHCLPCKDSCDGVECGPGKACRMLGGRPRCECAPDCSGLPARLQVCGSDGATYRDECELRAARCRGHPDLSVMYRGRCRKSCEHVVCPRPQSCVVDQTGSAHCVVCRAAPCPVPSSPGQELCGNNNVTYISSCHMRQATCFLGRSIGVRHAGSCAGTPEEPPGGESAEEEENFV

[9] = target: Dickkopf-related protein 1 (Homo sapiens) (UniProt O94907); assay: small molecules binding DKK1 protein – biochemical, small-molecule microarray, 635 nm fluorescence scan, primary screen (AID 1106); details: higher = more signal;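 also: score merges emission near 667 nm with signal to noise over three replicate slides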
Dickkopf-related protein 1 (Homo sapiens), sequence (O94907 whole entry, looked up): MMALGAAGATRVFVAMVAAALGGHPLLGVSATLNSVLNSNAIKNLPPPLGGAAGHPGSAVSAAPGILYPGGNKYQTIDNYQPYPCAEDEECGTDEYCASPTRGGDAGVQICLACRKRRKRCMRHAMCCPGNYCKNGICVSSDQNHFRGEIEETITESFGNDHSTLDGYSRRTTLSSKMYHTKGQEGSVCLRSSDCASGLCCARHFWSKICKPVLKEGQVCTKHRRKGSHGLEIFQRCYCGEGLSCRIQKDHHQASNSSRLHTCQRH

[10] = tested on: Inhibin beta A chain (activin A); assay: small molecules binding activin A – biochemical, small-molecule microarray, 635 nm fluorescence scan, primary screen (AID 1107); details: INHBA, higher = more signal;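 also: mouse activin A protein probed at 4.33 µg/mL on printed slides; score merges bound-protein fluorescence near 667 nm with spot signal-to-noise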
[11] = tested on: Human papillomavirus type 1a protein E7 (residues 44-93); assay: small molecules binding HPV E7 44-93 – biochemical, small-molecule microarray, residues 44-93, 635 nm fluorescence, primary screen (AID 1108); details: fluorescence 635 nm, higher = more signal;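 also: E7 fragment applied at 1 µg/mL in TBST for 1 h at 4 C; score combines spot fluorescence with its signal to noise ratio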
[12] = hepatitis C replication reporter changes, two-sided – Huh7 cells, luciferase reporter, HCV replication inhibitor project, primary screen (AID 1109); details: Huh7 HCV replicon luciferase reporter, 48 h; higher = more signal;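 also: huh7 hepatoma cells harbouring a luciferase neomycin HCV replicon reporter; luciferase luminescence as measure of HCV replicon replication; test concentration not given here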
[13] = target: Left-right determination factor 2 (Homo sapiens) (UniProt O00292); assay: small molecules binding LEFTY2 protein – biochemical, small-molecule microarray, 635 nm fluorescence scan, primary screen (AID 1110); details: higher = more signal
Left-right determination factor 2 (Homo sapiens), sequence (O00292 whole entry, looked up): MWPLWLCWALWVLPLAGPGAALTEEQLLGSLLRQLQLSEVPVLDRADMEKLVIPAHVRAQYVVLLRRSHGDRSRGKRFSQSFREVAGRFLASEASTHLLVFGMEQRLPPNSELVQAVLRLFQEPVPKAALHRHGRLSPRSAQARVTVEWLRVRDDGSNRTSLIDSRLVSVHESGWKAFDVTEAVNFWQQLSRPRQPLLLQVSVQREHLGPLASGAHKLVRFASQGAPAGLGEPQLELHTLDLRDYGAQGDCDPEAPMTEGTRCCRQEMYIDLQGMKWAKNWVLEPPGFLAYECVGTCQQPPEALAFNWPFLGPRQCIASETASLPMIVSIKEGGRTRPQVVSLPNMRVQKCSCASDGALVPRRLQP

[14] = target: Calmodulin-1 (Homo sapiens) (UniProt P0DP23); assay: small molecules binding calmodulin-1 with EGTA – biochemical, small-molecule microarray, Cy5-labelled CALM1, profiling panel (AID 1111); details: Cy5-CALM1 binding fluorescence, higher = more signal;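 also: labelled calmodulin applied in Tris saline Tween buffer holding calcium plus EGTA and DTT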
[15] = target: Calmodulin-1 (Homo sapiens) (UniProt P0DP23); assay: small molecules binding Ca-loaded calmodulin-1 – biochemical, small-molecule microarray, Cy5-labelled CALM1, plus calcium, artefact control for SMM control-protein annotation, profiling panel (AID 1112); details: Cy5-CALM1 binding fluorescence, higher = more signal;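 also: score merges spot fluorescence with signal to noise from triplicate slides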
[16] = probe aWnt5a binding to arrayed compounds – biochemical, biotinylated probe, 635/667 nm fluorescence, primary screen (AID 1113); details: small-molecule microarray, higher = more signal;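 also: score merges 667 nm fluorescence intensity with signal-to-noise per printed feature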
[17] = probe aShh binding to arrayed compounds – biochemical, biotinylated probe, 635/667 nm fluorescence, primary screen (AID 1114); details: small-molecule microarray, higher = more signal;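 also: probe is biotin-labelled aShh protein from a stem cell growth factor screen; measures binding of labelled protein to compounds printed on the slide; score merges feature fluorescence at 667 nm with signal-to-noise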
[18] = probe aNog binding to arrayed compounds – biochemical, biotinylated probe, 635/667 nm fluorescence, primary screen (AID 1115); details: small-molecule microarray, higher = more signal;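 also: probe is biotinylated aNog protein used at 0.15 µg/mL for 1 h at 4 C; z-score combines 667 nm fluorescence of each spot with its signal to noise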
[19] = target: Torsin-1A-interacting protein 1 (Homo sapiens) (UniProt Q5JTV8); assay: compound microarray binding of lysate hLAP1 – cell lysate, small-molecule microarray, COS7 lysate, 635/667 nm fluorescence, primary screen (AID 1116); details: 635 nm fluorescence, higher = more signal
Torsin-1A-interacting protein 1 (Homo sapiens), sequence (Q5JTV8 whole entry, looked up): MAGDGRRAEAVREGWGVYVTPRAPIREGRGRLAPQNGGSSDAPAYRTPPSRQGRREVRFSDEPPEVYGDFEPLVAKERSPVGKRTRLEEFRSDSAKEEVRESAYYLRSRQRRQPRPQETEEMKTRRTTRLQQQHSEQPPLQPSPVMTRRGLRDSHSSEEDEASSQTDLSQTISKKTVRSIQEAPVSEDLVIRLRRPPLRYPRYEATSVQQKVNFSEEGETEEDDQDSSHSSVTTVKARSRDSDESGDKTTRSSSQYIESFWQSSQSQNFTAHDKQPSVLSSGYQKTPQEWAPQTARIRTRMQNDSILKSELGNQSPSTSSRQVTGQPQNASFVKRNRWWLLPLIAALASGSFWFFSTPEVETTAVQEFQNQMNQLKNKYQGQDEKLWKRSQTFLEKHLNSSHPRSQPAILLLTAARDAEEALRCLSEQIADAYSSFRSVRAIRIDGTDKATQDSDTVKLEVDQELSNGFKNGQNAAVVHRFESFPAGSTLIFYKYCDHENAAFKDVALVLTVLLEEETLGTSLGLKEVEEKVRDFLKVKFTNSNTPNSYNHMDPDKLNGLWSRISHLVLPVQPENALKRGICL

[20] = target: Alpha-bungarotoxin (Bungarus multicinctus) (UniProt P60615); assay: compounds binding labelled alpha-BTX control protein – biochemical, small-molecule microarray, Alexa647 label, 635/667 nm fluorescence, artefact control for SMM control protein annotation, profiling panel (AID 1117); details: alpha-BTX-A647 binding fluorescence, higher = more signal
Alpha-bungarotoxin (Bungarus multicinctus), sequence (P60615 whole entry, looked up): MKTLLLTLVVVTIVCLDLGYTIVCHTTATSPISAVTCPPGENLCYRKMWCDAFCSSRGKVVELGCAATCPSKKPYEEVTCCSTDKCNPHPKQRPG

| Structure (SMILES) | composite z-score [1] | composite z-score [2] | composite z-score [3] | z-score [4] | composite z-score [5] | composite z-score [6] | composite z-score [7] | composite z-score [8] | composite z-score [9] | composite z-score [10] | composite z-score [11] | z-score [12] | composite z-score [13] | composite z-score [14] | composite z-score [15] | composite z-score [16] | composite z-score [17] | composite z-score [18] | composite z-score [19] | composite z-score [20] |
| --- | --- | --- | --- | --- | --- | --- | --- | --- | --- | --- | --- | --- | --- | --- | --- | --- | --- | --- | --- | --- |
| CC(C)N1C(=O)c2ccccc2[C@@H](C(=O)NCCCN(C)C)[C@@H]1c1ccc(CO)cc1 | 1.31 | 0.744 | 1.01 | -0.472 (inactive) | 0.0328 | -0.367 | -0.568 | -0.85 | -1.25 | 0.557 | -1 | 0.19 | -0.89 | 0.341 | 0.0647 | 0.026 | -0.367 | 0.707 | 0.64 | 0.684 |
| C[C@]1(C(=O)NCc2ccccc2)c2ccccc2C(=O)N(Cc2ccc(OC(F)(F)F)cc2)[C@H]1c1ccc(CO)cc1 | 0.0162 | -0.098 | 0.663 | -0.557 (inactive) | 0.0259 | 0.0034 | -0.535 | 0.115 | -0.393 | 0.0615 | 1.39 | 0.0711 | -0.579 | -0.119 | 0.122 | -0.0882 | -0.304 | -0.381 | 0.696 | -0.141 |
| CN(C)CCCNC(=O)[C@@]1(Cc2ccccc2I)c2ccccc2C(=O)N(Cc2ccccc2C(F)(F)F)[C@H]1c1ccc(CO)cc1 | 0.278 | 0.234 | 0.86 | -1.55 (inactive) | -0.75 | 0.391 | -1.62 | -1.34 | -1.33 | 0.094 | 0.973 | -3.4 | -1.2 | -0.327 | -0.149 | -0.176 | -0.138 | 0.612 | 0.283 | 0.376 |
| [N-]=[N+]=Nc1ccccc1C[C@]1(C(=O)NCCN2CCOCC2)N=C(c2ccc(OCCCO)cc2)O[C@H]1c1ccccc1 | 1.09 | 0.641 | 0.273 | 0.183 (inactive) | 0.484 | 1.31 | -0.117 | -0.391 | -0.019 | -0.16 | 1.03 | -1.99 | -0.0447 | 0.169 | 0.129 | -0.103 | 0.123 | -0.465 | 1.44 | 0.968 |
| CO[C@H]1O[C@H](CO)[C@@H](OC(=O)Nc2ccc(Oc3ccccc3)cc2)[C@H](OC(=O)Nc2ccccc2)[C@H]1OC(=O)Nc1ccccc1 | 1.5 | 0.636 | 0.766 | 0.511 (inactive) | 1.35 | 1.33 | 0.24 | 1.2 | 0.113 | 0.185 | 0.838 | -2.88 | 0.62 | 1.26 | -0.278 | 0.143 | -0.0789 | 0.149 | 1.2 | 1.8 |
| CC(C)C(=C=CC[C@H](O)c1ccccc1OCCO)C[C@H](O)c1ccccn1 | 1.62 | 0.0012 | -0.203 | -0.705 (inactive) | 0.764 | 0.559 | -0.536 | -0.0639 | -0.0832 | 0.407 | 0.143 | -0.493 | 0.64 | -0.227 | -0.253 | -0.0607 | -0.2 | 0.381 | 0.94 | 1.38 |
| C=CC(=C)C1=CCO[C@@H]1[C@H]1CCCN1S(=O)(=O)c1ccccc1[N+](=O)[O-] | 0.487 | -0.268 | -0.268 | -0.626 (inactive) | 0.925 | 0.168 | 0.578 | 1.31 | 0.797 | 1.27 | -0.0291 | -1.4 | 0.867 | 0.397 | -0.112 | -0.101 | -0.0626 | -0.175 | 0.169 | 0.537 |
| COCCOC(=O)N1C(=O)[C@@]2(c3cc(C#CC4=CCCCC4)ccc31)[C@H](C(=O)NC[C@H](O)c1ccccc1)[C@H]1C(=O)O[C@H](c3ccccc3)[C@H](c3ccccc3)N1[C@@H]2c1ccc(O)cc1 | 1.14 | 0.298 | 0.124 | -1.06 (inactive) | 1.22 | 1.3 | 0.663 | 1.41 | 1.06 | 1.01 | 1.38 | -1.84 | 0.693 | 1.1 | 0.274 | -0.163 | -0.0055 | 0.996 | 0.949 | 1.13 |
| O=C1C2C=CC(C(O)c3ccc(B(O)O)cc3)N(Nc3ccccc3)C2C(=O)N1c1ccccc1 (stereo not given) | -0.0545 | 0.82 | 0.634 | -0.451 (inactive) | -0.322 | -1.15 | -0.134 | -0.593 | -0.502 | 1.16 | 0.0036 | -1.49 | -0.158 | 0.883 | 0.665 | -0.0944 | 0.151 | 0.162 | 0.949 | 0.402 |
| COCCOC(=O)N1C(=O)[C@@]2(c3cc(C#CCNC(N)=O)ccc31)[C@H](c1ccc(O)cc1)N1[C@H](c3ccccc3)[C@H](c3ccccc3)OC(=O)[C@H]1[C@@H]2C(=O)Nc1nc2ccccc2s1 | 0.809 | 0.668 | 0.476 | -0.564 (inactive) | 1.14 | 0.306 | 0.228 | 0.85 | 0.562 | 0.815 | 0.793 | 0.171 | 0.691 | 1.41 | 0.707 | -0.0242 | -0.0626 | 0.167 | 0.0164 | 1.1 |
| C=CCOC(=O)[C@@H]1[C@H]2C(=O)O[C@H](c3ccccc3)[C@H](c3ccccc3)N2[C@H](c2ccc(OCCOC(=O)[C@@H]3C[C@@H]4C(=O)N[C@@H](Cc5ccccc5)C(=O)N4[C@@H]3c3cccc(OCCO)c3)cc2)[C@@]12C(=O)Nc1ccc(I)cc12 | 1.12 | -0.0053 | -0.0587 | -0.76 (inactive) | 1.21 | 0.954 | 0.934 | 1.1 | 0.991 | 1.06 | 1.36 | -1.34 | 0.692 | -0.0116 | -0.137 | -0.0516 | -0.0211 | 1.07 | 1.31 | 1.25 |
